The list is not random: actives were taken first. Their share in the collection is about 9.5%.
Pf growth 96h = inhibits malaria parasite growth, 96 h; Potency, µM (top dose mostly 28.7 µM), for inactives: at the top dose activity change, negative = inhibition, usual class: inhibitors; AID 504834; 6.9% of 320,000 active; P. falciparum luciferase reporter growth, 96 h; note: % is set by controls: 0 for no effect and ±100 for the full control effect
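Plates of compound plus infected erythrocytes (2% hematocrit, 0.05% parasitemia final) incubate 96 hours, 37 C, 5% CO2. Detection reagent added; reduced luminescence from the parasites' luciferase reporter flags inhibition.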
RE007 growth inh = less growth of the S. pombe RE007 Vpr strain. S. pombe RE007 Vpr strain, BacTiter-Glo ATP luminescence, 24 h. Potency, µM (titrated, usually from 92.2 µM), for inactives: at the highest dose activity change, negative = less growth, actives largely listed as inhibitors. 0.21% of 360,000 active; active = well fitted falling curve with a large enough effect; inconclusive = small, poorly fitted or top-dose-only effect; inactive = no such curve, though single readings can be large or run the other way; note: % is set by controls: 0 for no effect and ±100 for the full control effect; nearly all actives have a fitted effect of over 50% in size
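Fission yeast RE007 carrying one integrated HIV-1 vpr copy, seeded at OD 0.01 in PMG+AL medium with 23 nL pinned compound. Grown 24 h at 30 degrees; viability read by BacTiter-Glo luminescence after 5 min.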
Pf growth 48h = inhibits P. falciparum growth in the first generation, 48 h; P. falciparum luciferase growth in erythrocytes, 48 h; Potency, µM (series often up to 28.7 µM), inactives show at the highest dose activity change, negative = inhibition, usual class: inhibitors; 5.9% of 310,000 active; AID 504832; note: % is set by controls: 0 for no effect and ±100 for the full control effect
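Luciferase-expressing P. falciparum in infected erythrocytes (2% hematocrit, 0.1% parasitemia final) in RPMI 1640/0.5% Albumax were exposed to compound for 48 hours at 37 C, 5% CO2; growth read as luminescence.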
NS1 inh = blocks influenza NS1 protein function; 0.4% of 270,000 active; AID 2326; Potency, µM (doses to about 46.1 µM), inactives show at the top dose activity, positive = more growth; calls by dose curve; note: actives are rising curves; nearly all actives have a fitted effect of over 50% in size
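Growth recovery, yeast-based: influenza A NS1 expressed in S. cerevisiae causes slow growth, and suppressors are detected by OD600. The parent strain without NS1 is used as positive control.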
SARS PLpro yeast = SARS-CoV PLP inhibition in yeast | S. cerevisiae expressing SARS-CoV PLpro, growth rescue | Potency, µM (doses to about 32.9 µM), without a hit: top-dose activity, positive = growth rescue, actives largely listed as activators | 0.19% of 330,000 active | AID 485353; calls by dose curve; note: 0% is about no effect; nearly all actives have a fitted effect of over 55% in size
* marks the source's active call; other numbers are inactive results; ? = inconclusive; . = no result given; [ ] = another dose, or the depositor's remark. Unless noted, calls come from the whole dose curve; as a rule, active = well fitted inhibition curve with a large enough effect; inconclusive = small, poorly fitted or top-dose-only effect, or another doubt; inactive = no such curve, though single readings can be large or run the other way. Potency is the fitted concentration of half-maximal effect.

SMILES	Pf growth 96h	RE007 growth inh	Pf growth 48h	NS1 inh	SARS PLpro yeast
Cc1cc(C)nc(NC(=O)/C=C/c2cccs2)c1	199.3%	11.0%	117.1%	-47.4%	-13.9%
COc1ccc(CCn2c(=N)c(S(=O)(=O)c3ccc(C)cc3)cc3c(=O)n4ccccc4nc32)cc1	3.7µM*	-8.7%	5.22µM*	12.3%	-2.7%
O=C1CC(N2CCCCCC2)C(=O)N1c1ccc2c(c1)OCO2 (stereo not drawn)	18.7%	6.31µM*	2.3%	-40.8%	-22.8%
C(=N\N(Cc1ccccc1)c1ccccc1)/c1cccnc1	9.5%	3.3%	13.1µM*	.	-10.6%
CCOc1ccc(N2C(=O)CC(N3CCC(O)(c4ccc(Br)cc4)CC3)C2=O)cc1 (stereo not drawn)	.	35.5µM*	.	-244.9%	-32.7%
C[C@H](NC(=O)/C(C#N)=C/c1ccc(O)c(O)c1)c1ccccc1	.	.	.	9.0%	.
Cc1nc2n[nH]c(N)c2nc1C	.	-5.7%	.	.	.
CCOc1ccc(NC(=O)CSc2ccc(-c3ccccn3)nn2)cc1	?	-5.0%	?	-2.9%	7.94µM*
CCOP(=O)(OCC)C(Cc1ccc(OC)c(OC)c1)N=C(c1ccccc1)c1ccccc1 (stereo not drawn)	.	-2.0%[18.4 µM]	.	.	.
CC1(C)SC(=S)N(/N=C/c2ccccc2O)C1N(O)C(=O)Nc1ccccc1 (stereo not drawn)	38.1%	1.9%	-27.3%	-4.4%	3.4%
CCCCOc1ccc(C(=O)N2CCN(c3ccc(N4CCOCC4)nn3)CC2)cc1	?	?	?	.	-1.0%
CC[C@@H](C)C(C(=O)N1CCN(C(=O)OC(C)(C)C)CC1)n1cc(-c2cn([C@@H](C)C(=O)N3CCN(C(=O)OC(C)(C)C)CC3)nn2)nn1 (stereo partly drawn)	?	27.5%	?	-4.2%	-0.8%
CCOC(=O)Cn1cnc2c(nnn2-c2ccc(F)cc2)c1=O	8.5%	21.9%	35.8%	-7.3%	2.6%
Cc1nc(C(=O)O)cc([N+](=O)[O-])c1C	.	-4.7%	.	.	.
Cc1cc(C(=O)N[C@H](c2ccccc2)[C@@]2(C)C[C@@H]2[C@@H](C)C(=O)Nc2ccc3ccccc3c2)no1	11.7µM*	11.8%	?	8.3%	14.0%
CCCc1cc(=O)[nH]c(Nc2ccc(N3CCCCC3)cc2)n1	.	-1.4%	11.5%	-6.7%	1.1%
CCC(C(=O)NC1CCCC1)N(C(=O)Cn1nnc(-c2ccc(OC)c(OC)c2)n1)C1CCCCC1 (stereo not drawn)	?	-8.4%	9.28µM*	-45.5%	-2.4%
CCCc1cc(=O)[nH]c(SCC(=O)Nc2ccc(N3CCCCC3)cc2)n1	.	-11.0%	.	.	-18.3%
Cc1cc(C)nc(NC(=NCCc2c[nH]c3ccccc23)NC(=O)Nc2ccc(Cl)c(Cl)c2)n1	2.08µM*	-23.3%	?	23.8%	-9.7%
CC(=C/c1ccccc1)/C=N/Nc1nc(N2CCCCC2)nc(N2CCCCC2)n1	?	-7.9%	3.4%	16.2%	11.4%
O=C(c1cccnc1)N1CCC(Oc2ccc(C(=O)N3CCCC(O)C3)cc2)CC1 (stereo not drawn)	?	-9.1%	0.0%	1.9%	0.5%
Cc1ccc(-c2cn(-c3ccc(SC(F)F)cc3)c3[n+]2CCC3)cc1	?	-13.8%	0.37µM*	1.9%	-12.7%
COc1ccc(N2CC(C(=O)N3CCN(S(=O)(=O)c4ccc(F)c(F)c4)CC3)CC2=O)c(OC)c1 (stereo not drawn)	.	1.2%	.	.	.
CC(C)(C)c1ccc(C(=O)N2CCN(C(=O)C3CCCCC3)CC2)cc1	10.4µM*	5.8%	?	-24.0%	11.0%
O=c1[nH]c(C2CCN(S(=O)(=O)c3ccc4c(c3)OCCO4)CC2)nc2c1nnn2Cc1ccccc1F	13.1µM*	0.9%	?	?	-2.1%
SMILES	Pf growth 96h	RE007 growth inh	Pf growth 48h	NS1 inh	SARS PLpro yeast
O=Nc1ccc2oc(=O)ccc2c1	.	.	.	-31.6%	.
S=C(NCc1cccs1)Nc1cccc(Cl)c1Cl	-5.6%	19.9%	24.8%	5.5%	?
CCOC(=O)CSc1nc(C(C)C)nc2ccccc12	13.1µM*	-10.1%	0.1%	-12.3%	-9.0%
CCOC(=O)c1ccc(S(=O)(=O)N2CCN(CCc3ccncc3)CC2)cc1	.	1.3%	.	.	-5.4%
O=C(CCCSc1ccccc1)Nc1nc(-c2ccccn2)cs1	7.38µM*	?	.	-80.3%	-11.0%
COc1ccc(COCC(O)CN2CCN(S(=O)(=O)c3ccc(C(C)C)cc3)CC2)cc1 (stereo not drawn)	?	0.0%	?	.	8.5%
COc1ccccc1N(C)S(=O)(=O)c1ccc(C(=O)NCc2ccccc2CN2CCCC2)cc1	.	2.9%	.	.	.
O=S(=O)(NCC(c1cccnc1)N1CCN(c2ccc(F)cc2)CC1)c1cccs1 (stereo not drawn)	-29.7%	-6.4%	?	-30.1%	3.3%
CCOC(=O)C1=C(N)Oc2ccc3ccccc3c2C1c1cccc(O)c1 (stereo not drawn)	-14.5%	-5.5%	?	-60.4%	-30.3%
O=C1NC(=O)C2(Br)Nc3ccc(Br)cc3C(=O)C2N1 (stereo not drawn)	.	1.4%	.	.	.
O=C(NCC(c1ccco1)N1CCCC1)c1cccc(S(=O)(=O)Nc2ccc(F)cc2)c1 (stereo not drawn)	14.7µM*	5.2%	13.1µM*	.	-6.7%
O=[N+]([O-])c1cccc2ccc(/C=C/c3ccc(Cl)cc3)nc12	?	-13.4%	6.3%	?	-13.3%
CC(OC(=O)Cc1cccc(C(F)(F)F)c1)C(=O)Nc1ccc(Cl)cn1 (stereo not drawn)	38.5%	-29.6%	10.4%	-32.2%	-6.0%
COC(=O)c1ccccc1NC(=O)CCC(=O)N1CC(C)Oc2ccc(C)cc21 (stereo not drawn)	32.7%	-4.4%	23.5%	-26.9%	?
Cc1ccsc1C(=O)N(CC(C)C)c1c(N)n(Cc2ccccc2)c(=O)[nH]c1=O	-21.9%	-2.2%	?	2.5%	4.1%
FC(F)(F)c1cccc(CNC2CCN(Cc3ccccc3)CC2)c1	?	-7.8%	2.62µM*	-15.5%	1.0%
COc1ccc(C2Nc3ccccc3C(=O)N2Cc2ccco2)cc1COc1ccc(F)cc1 (stereo not drawn)	6.57µM*	2.3%	2.08µM*	?	14.4%
CCOC(=O)Cc1csc(NC(=O)CN2CCCCC2)n1	?	22.0%	4.2%	9.2%	-3.8%
Cc1ccc(-c2cc(C(=O)Nc3cccnc3)c3ccccc3n2)s1	?	12.6%	2.62µM*	0.0%	-4.9%
COc1ccc(CCN2CCCC(CN(C)C(=O)c3ccoc3)C2)cc1 (stereo not drawn)	0.0%	-12.8%	-0.5%	8.2%	2.8%
